{"source": "ChEMBL document CHEMBL3988442", "about": "“University of Dundee, Small-Polar-MMV Screening Library” (2021)", "note": "Hit rate of the full screen: of about 48,000 compounds, about 13,000 (27%) showed an effect of 50% or more. The list shows a part of the results."}
{"system": "Wolbachia pipientis", "assay": "Anti-Wolbachia Cell-Based Screen", "format": "functional", "parameters": "scale not given: in the data most compounds retested in dose-response had high values", "conditions": "5 µM", "units": {"Percent Effect": "%"}}
{"smiles": "COc1c(C2CCCN2Cc2cc(C)no2)c(C)nn1C", "note": "(stereo unspecified)", "Percent Effect": -10.58}
{"smiles": "CCn1ccnc1CN1CCCN(C(=O)c2cc(Cl)c[nH]2)CC1", "Percent Effect": -1.253}
{"smiles": "O=C(CC1=CCCCC1)NCCc1csc(N2CCCC2)n1", "Percent Effect": -4.83}
{"smiles": "COCc1cc(N2CCc3onc(-c4cccc(OC)c4)c3C2)ncn1", "Percent Effect": -6.434}
{"smiles": "O=C(Nc1cccc(OCc2cccc(F)c2)c1)C1COCCO1", "note": "(stereo unspecified)", "Percent Effect": -8.331}
{"smiles": "CCOc1cccc(C(=O)N2C[C@H]3CC[C@@H]2CN(C(=O)C2CCC2)C3)c1", "Percent Effect": -8.209}
{"smiles": "CCc1ccc(C(C)NCc2nccn2Cc2ccccc2)o1", "note": "(stereo unspecified)", "Percent Effect": -9.423}
{"smiles": "Cc1csc(CNC(=O)NCC(O)c2ccc(F)cc2F)n1", "note": "(stereo unspecified)", "Percent Effect": -0.3867}
{"smiles": "CC(c1cccc(-c2nccn2CCc2cn[nH]c2)c1)N(C)C", "note": "(stereo unspecified)", "Percent Effect": 8.832}
{"smiles": "CN1CCC(C(=O)N2CCC(=Cc3cccc(F)c3)CC2)CC1=O", "note": "(stereo unspecified)", "Percent Effect": -1.128}
{"smiles": "Cn1cc(C(=O)N2CCCC(c3ccncc3)C2)cn1", "note": "(stereo unspecified)", "Percent Effect": 78.37}
{"smiles": "Cc1n[nH]c(C2CN(C(=O)c3ccnc(C4CC4)n3)CCO2)n1", "note": "(stereo unspecified)", "Percent Effect": -13.72}
{"smiles": "O=C(O)C(F)(F)F.O=C(O)C(F)(F)F.O=C(c1ccc[nH]1)N1CCc2c(COCc3ccncc3)cncc2C1", "Percent Effect": -6.376}
{"smiles": "Fc1cnc(N2CCCn3c(CN4CCOCC4)nnc3C2)nc1.O=C(O)C(F)(F)F.O=C(O)C(F)(F)F", "Percent Effect": -2.409}
{"smiles": "COC(=O)[C@H]1C[C@@H](O)CCN1S(=O)(=O)c1c(C)cc(OC)c(C)c1C", "Percent Effect": -13.15}
{"smiles": "c1ccc2oc(NC3CCCN(Cc4noc(C5CC5)n4)C3)nc2c1", "note": "(stereo unspecified)", "Percent Effect": 2.188}
{"smiles": "CC(=O)N1CCC2(CC1)CN(C(=O)c1cccc3[nH]ccc13)CCO2", "Percent Effect": -6.539}
{"smiles": "CN(Cc1ccoc1)c1ccc(-c2nccn2C)nn1", "Percent Effect": -4.933}
{"smiles": "Cn1cc(C(=O)NC[C@@H]2OC[C@H]3CN(Cc4ccco4)CC[C@H]32)cn1.O=C(O)C(F)(F)F", "Percent Effect": 1.243}
{"smiles": "CC(=O)NC1CCCN(c2nc3ccccc3cc2CO)C1", "note": "(stereo unspecified)", "Percent Effect": 8.297}
{"smiles": "CC(C)c1ncncc1C(=O)N1CCCN(Cc2cccs2)CC1", "Percent Effect": 14.44}
{"smiles": "c1c(CN2CCOCC2)nc2n1CCN(CC1CC1)C2", "Percent Effect": 101.8}
{"smiles": "CCn1ccnc1CN(C)C(C(=O)O)c1ccc(C(C)(C)C#N)cc1", "note": "(stereo unspecified)", "Percent Effect": -18.43}
{"smiles": "Cc1nc(CN2CCOC(CNc3cccnn3)C2)oc1C", "note": "(stereo unspecified)", "Percent Effect": 3.025}
{"smiles": "Cc1cc(C)c2nc(CNC3CCNC3=O)cc(O)c2c1", "note": "(stereo unspecified)", "Percent Effect": -8.98}
{"smiles": "COCC(=O)Nc1nccn1Cc1ccc(Br)cc1", "Percent Effect": 8.757}
{"smiles": "CC(C)n1cc(S(=O)(=O)N2CCCCC2)cn1", "Percent Effect": 6.255}
{"smiles": "Cc1noc(C)c1CC(=O)Nc1ccn(CC(N)=O)n1", "Percent Effect": 108.2}
{"smiles": "CCn1cc(C(=O)NCc2cccnc2N(C)Cc2ccccc2)cn1", "Percent Effect": 2.697}
{"smiles": "O=C(NC1CCCCC1)C1CCCN(C(=O)Nc2ccccn2)C1", "note": "(stereo unspecified)", "Percent Effect": 6.063}
{"smiles": "Cc1cc(CN2CCC3(CC2)COC(COCC2CC2)C3)no1.O=C(O)C(F)(F)F", "note": "(stereo unspecified)", "Percent Effect": 95.48}
{"smiles": "Fc1cnc(N2CCCn3c(nnc3Cn3cccc3)C2)nc1.O=C(O)C(F)(F)F", "Percent Effect": 0.8563}
{"smiles": "CCOc1ccccc1NC(=O)CN(C)Cc1ccccc1Cl", "Percent Effect": 6.554}
{"smiles": "O=C(NCC1CC1)[C@@H]1C[C@@H]2CCN(Cc3ccccc3)C[C@H]2O1", "Percent Effect": 100.1}
{"smiles": "O=C(CN1CCOC(Cn2cccn2)C1)NCc1cccs1", "note": "(stereo unspecified)", "Percent Effect": 2.249}
{"smiles": "CC(CNC(=O)N1CCNC(=O)CC1)Cc1cccs1", "note": "(stereo unspecified)", "Percent Effect": 17.79}
{"smiles": "O=C(CC1CC1)NCc1cn2c(n1)CN(C(=O)C1CCOCC1)CC2", "Percent Effect": 7.38}
{"smiles": "O=C1CCC(C(=O)N2CCOC(Cc3cccc4ccccc34)C2)=NN1", "note": "(stereo unspecified)", "Percent Effect": -9.724}
{"smiles": "Cc1cc(NC(=O)N2CCCC(CO)C2)nn1-c1ccccc1Cl", "note": "(stereo unspecified)", "Percent Effect": 6.236}
{"smiles": "CCOc1ccccc1C(=O)N1CCCC(c2nccn2CCOC)C1", "note": "(stereo unspecified)", "Percent Effect": -0.2171}
{"smiles": "Cn1ccnc1C(O)c1ccccc1N1CCN(Cc2ccsc2)CC1", "note": "(stereo unspecified)", "Percent Effect": 129.7}
{"smiles": "CCc1ccc(CNC(=O)N2CCN(Cc3cc(C)no3)CC2)s1", "Percent Effect": 7.686}
{"smiles": "CN1CCC(c2cc(CCO)ncn2)C1", "note": "(stereo unspecified)", "Percent Effect": 105.5}
{"smiles": "COCc1cncc2c1CCN(C(=O)c1ccoc1C)C2", "Percent Effect": -16.93}
{"smiles": "Cc1cc(CC2COCCN(CCc3ccccc3)C2)ncn1", "note": "(stereo unspecified)", "Percent Effect": 136.2}
{"smiles": "Cc1ccc(C(=O)N(C)Cc2ccc(Br)s2)c(=O)[nH]1", "Percent Effect": 139.4}
{"smiles": "Cc1nc(C)c(C(=O)N2CCc3c(C)cccc32)o1", "Percent Effect": -0.835}
{"smiles": "CCCc1cc(N2CCC(N[C@H]3CC[C@H](O)CC3)CC2)nc(C)n1", "Percent Effect": -4.932}
{"smiles": "CCc1noc(C)c1C(=O)N1CCN(c2nc(C)cc(OC)n2)CC1", "Percent Effect": -4.975}
{"smiles": "CC1(C)CC(N(Cc2cccnc2)Cc2cccnc2)CC(C)(C)N1.O=C(O)CC(O)(CC(=O)O)C(=O)O", "Percent Effect": 81.01}
{"smiles": "O=C(C[S+]([O-])Cc1ccc(Cl)cc1Cl)N1CCc2sccc2C1", "note": "(stereo unspecified)", "Percent Effect": -26.03}
{"smiles": "CC(C)(C)OC(=O)NCC1CCCCN1Cc1ccncc1", "note": "(stereo unspecified)", "Percent Effect": -3.492}
{"smiles": "CC(C(=O)Nc1ccc2ccccc2c1)N1CCC(n2ccnc2)CC1", "note": "(stereo unspecified)", "Percent Effect": 14.62}
{"smiles": "N#Cc1nccnc1N1CCN(CCOCc2ccccc2)CC1", "Percent Effect": 4.216}
{"smiles": "Cc1n[nH]c(C2CN(CCNC3CCCCC3)CCO2)n1", "note": "(stereo unspecified)", "Percent Effect": 13.35}
{"smiles": "CN1CCN(C(=O)c2ccc3c(c2)[nH]c(=O)n3C2CCCC2)CC1", "Percent Effect": 14.39}
{"smiles": "CN(C(=O)CCC(F)(F)F)c1cccc2ncccc12", "Percent Effect": 2.571}
{"smiles": "CCS(=O)(=O)N1CCC2(CC1)CC[C@@]1(C(=O)N(C)C)CN(C)C[C@@H]21.O=C(O)C(F)(F)F", "Percent Effect": 4.402}
{"smiles": "CCC(CC)NCC(c1ccccn1)N1CCOCC1", "note": "(stereo unspecified)", "Percent Effect": 8.316}
{"smiles": "Cc1c(C2CCCN(C(=O)c3ccn(C)n3)C2)n2c(nc1=O)CCC2", "note": "(stereo unspecified)", "Percent Effect": 88.69}
{"smiles": "Cc1nc(CNCc2cccc(OC34CCCN(CC3)C4)c2)n[nH]1", "note": "(stereo unspecified)", "Percent Effect": 113.3}
{"smiles": "NC(=O)C1CCCN1Cc1ccccc1NC(=O)Cc1cccc(F)c1", "note": "(stereo unspecified)", "Percent Effect": -5.666}
{"smiles": "CCn1cc(C(=O)N2CCCC(c3[nH]ncc3S(C)(=O)=O)C2)cn1", "note": "(stereo unspecified)", "Percent Effect": -1.066}
{"smiles": "Cn1cc(CN2CC3(CCN(C(=O)c4cscn4)C3)C2)cn1", "Percent Effect": 2.986}
{"smiles": "CC(c1nc(C2CC2)no1)N1CCN(CCc2ccncc2)CC1", "note": "(stereo unspecified)", "Percent Effect": -3.98}
{"smiles": "COCC(=O)N1CCC2(CCC2NS(=O)(=O)c2ccccc2)CC1", "note": "(stereo unspecified)", "Percent Effect": 2.757}
{"smiles": "Cc1cc(NC(=O)CSc2nc(=O)ccn2C(C)C)no1", "Percent Effect": -5.923}
{"smiles": "CC1CCCN(Cc2ccc(OCc3nccn3C)cc2)C1", "note": "(stereo unspecified)", "Percent Effect": 64.75}
{"smiles": "COc1ccc(C(C)(C)C(=O)NCc2n[nH]c(=O)[nH]2)cc1", "Percent Effect": -12.5}
{"smiles": "COC(=O)C1CCN(c2cncc(-n3nc(C)cc3C)n2)CC1", "Percent Effect": -8.177}
{"smiles": "Cc1nc(NC2CCCC2)cc(C2CCN2C(=O)c2ccccn2)n1", "note": "(stereo unspecified)", "Percent Effect": 140.6}
{"smiles": "N#Cc1cccc(CN2CC3(CCCCN3c3cncnc3)CC2=O)c1.O=C(O)C(F)(F)F", "note": "(stereo unspecified)", "Percent Effect": -19.74}
{"smiles": "Cn1cc(N2C(=O)CC[C@@H]3[C@H]2CCN3Cc2nccs2)cn1.O=C(O)C(F)(F)F", "Percent Effect": 92.26}
{"smiles": "CC(=O)N1CCOC[C@H](OCC(=O)N(C)C)C1", "Percent Effect": -10.39}
{"smiles": "CN(Cc1ccco1)C(=O)CN1C(=O)c2cc(Cl)c(Cl)cc2C1=O", "Percent Effect": 81.66}
{"smiles": "CCc1nc(C)cn1C(=O)Nc1ccc(C)cc1", "Percent Effect": 109.3}
{"smiles": "Cc1cc(C)n(CC2CCCN2C(=O)Cc2csc(C)n2)n1", "note": "(stereo unspecified)", "Percent Effect": -5.348}
{"smiles": "Cc1cn2nc(N3CCCCC3Cn3cccn3)sc2n1", "note": "(stereo unspecified)", "Percent Effect": 120.6}
{"smiles": "CCC(CN1CCCC1)NC(=O)C1(c2cccc(F)c2)CC1.O=C(O)CC(O)(CC(=O)O)C(=O)O", "note": "(stereo unspecified)", "Percent Effect": 113.9}
{"smiles": "c1cncc(C2=NOC3(CCN(Cc4c[nH]c5ccccc45)CC3)C2)c1", "Percent Effect": 119}
{"smiles": "CC(C)c1cc(CSCCC(=O)O)no1", "Percent Effect": 33.59}
{"smiles": "Cc1ccc(S(=O)(=O)NC2CNC(=O)C2)cc1C", "note": "(stereo unspecified)", "Percent Effect": -5.685}
{"smiles": "COCc1ccc(C(=O)N2CCN(CC3CC3)[C@@H]3CS(=O)(=O)C[C@@H]32)o1", "Percent Effect": -14.33}
{"smiles": "c1sc(C2CCCCC2)nc1CN1CCn2c(nnc2C2CC2)C1", "Percent Effect": 99.95}
{"smiles": "CN(C)Cc1ccnc(C2CCCN2Cc2cc[nH]n2)n1", "note": "(stereo unspecified)", "Percent Effect": -4.978}
{"smiles": "Cc1ccc(-c2cn3c(n2)CO[C@@H](CNCc2cccnc2)C3)cc1", "Percent Effect": 0.839}
{"smiles": "Cc1cnc(NC(=O)c2ccc(-n3ncc(C#N)c3N)cc2)s1", "Percent Effect": -16.88}
{"smiles": "NCc1cn(CC2CCCN(C(=O)NCc3ccc(Cl)cc3)C2)nn1", "note": "(stereo unspecified)", "Percent Effect": -34.24}
{"smiles": "Cc1cnccc1N1CCCN(C(=O)CCCS(N)(=O)=O)CC1", "Percent Effect": 5.967}
{"smiles": "O=C(Nc1ccccc1F)NC1(CO)CCOCC1", "Percent Effect": 2.484}
{"smiles": "CCCC(O)CNc1cncc(Br)c1", "note": "(stereo unspecified)", "Percent Effect": -5}
{"smiles": "O=C(Cc1cccs1)NCc1ccnc(OC2CCOCC2)c1", "Percent Effect": -13.9}
{"smiles": "CC(C)[C@H]1CN(CC2CCC2)C[C@@H]1NC(=O)c1ccc(=O)[nH]c1", "Percent Effect": 7.651}
{"smiles": "COC(=O)c1sc(C(F)(F)F)cc1OC", "Percent Effect": 102.8}
{"smiles": "CCC1CN(C(=O)c2ccc(O)c(C)c2)CCN1C(C)C", "note": "(stereo unspecified)", "Percent Effect": -1.675}
{"smiles": "CN(Cc1ccccc1)c1ncccc1CNC(=O)c1ccnn1C", "Percent Effect": -0.05459}
{"smiles": "CNS(=O)(=O)CCN1CC(c2ccccc2)(c2ccccc2)CCC1=O", "Percent Effect": 8.028}
{"smiles": "Cc1nc2c(c(NC(C)C)n1)CCN(C1CCOCC1)CC2.O=C(O)C(F)(F)F", "Percent Effect": -10.52}
{"smiles": "O=C1CC(C(=O)N2CCc3sccc3C2)CN1Cc1cccnc1", "note": "(stereo unspecified)", "Percent Effect": -4.394}
{"smiles": "O=C(O)C(F)(F)F.c1coc(CN2CCO[C@H]3[C@H](OCC4CC4)CC[C@@H]32)c1", "Percent Effect": 120.5}
{"smiles": "NC(=O)CN1CCC(c2cc(C(F)(F)F)n3ccnc3n2)CC1", "Percent Effect": 134.1}
